Experiment [1] is described as follows: yeast TOR pathway RPL19A-GFP modulators, primary screen, cell-based, S. cerevisiae, multiplex flow cytometry (AID 1862; in the data active means percent of DMSO control GFP below about 86%;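 further: lower values mimic rapamycin by blocking the RPL19A rise seen in DMSO cells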). As to conditions: S. cerevisiae RPL19A-GFP strain, flow cytometry fluorescence, 3 h; at 10 µM; stronger effect = lower value. (In general: Flow cytometry measures light scatter and fluorescence of single cells or particles in a stream.)
A short description of experiment [2]: modulators of MEP2-GFP levels in yeast, primary screen, S. cerevisiae, multiplex flow cytometry (AID 1867;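 active means GFP response, as percent of the DMSO control, above the screen-wide mean plus 3 SD, about 139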;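 further: median GFP channel fluorescence of barcode-gated MEP2-GFP cells measured by flow cytometry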). As to conditions: S. cerevisiae MEP2-GFP strain, 3 h, at 10 µM, stronger effect = higher value, 100% means same as DMSO wells.
Experiment [3] can be described thus: modulators of CIT2-GFP expression in yeast, primary screen, S. cerevisiae, GFP fusion, multiplex flow cytometry (AID 1870;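 active means percent response above a set limit, the screen-wide mean plus 3 SD, cut at about 130% in these data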;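 further: barcoded CIT2-GFP strain pooled with four other GFP strains with rapamycin as positive control; median GFP fluorescence per well over plate mean of DMSO wells so 100% = DMSO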). As to conditions: 3 h, at 10 µM, stronger effect = higher value.
Experiment [4] can be described thus: modulators of LAP4-GFP expression in yeast, primary screen, S. cerevisiae, multiplex flow cytometry (AID 1873;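 active means GFP signal, as percent of the solvent control, above the screen mean plus 3 SD, about 149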). The note with it: 3 h, at 10 µM, stronger effect = higher value.
Experiment [5] is described as follows: modulators of AGP1-GFP expression in yeast TOR pathway, primary screen, cell-based, multiplex flow cytometry, S. cerevisiae (AID 1887;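 active means GFP signal above the screen-wide mean plus 3 SD, that is over about 124.5% of the solvent control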;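 further: AGP1-GFP fusion strain of S. cerevisiae within a five-strain barcoded multiplex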). The note with it: 3 h, at 10 µM, stronger effect = higher value.
The nature of experiment [6]: inhibitors of CD8+ T cell-vesicle binding, pilot screen, LFA-1/ICAM-1 modulator project, MLPCN validation set, flow cytometry (AID 2523;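 active means response below a set limit, under 55% cells CD8-positive and vesicle-bound, and CD8 cells' 90th-percentile brightness under 279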;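 on vesicle binding response: mean PE anti-B7-1 fluorescence of CD8+ cells relative to row control; 100% = QL9-loaded vesicles with DMSO vehicle in the same plate row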). The note with it: 2C mouse CD8+ T cells, at 7 µM, stronger effect = lower value; double positive events: measured here: CD8+/vesicle+ event percentage.
Experiment [7] deals with Integrin beta-1 (Homo sapiens) + Integrin alpha-4 (Homo sapiens) (UniProt P13612+P05556). Put plainly: inhibition of HUTS-21 binding to VLA-4, pilot screen, VLA-4 allosteric modulator project, U937 cells, HUTS-21 mAb, flow cytometry, validation set (AID 2674;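 active means inhibition above 50%, about 3 SD of the validation set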;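 further: antibody binding induced by the VLA-4 ligand LDV present at three times its Kd; 0% = LDV ligand with antibody and no compound and 100% = antibody without LDV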). The note with it: HUTS-21 LIBS mAb binding, at 6.7 µM, stronger effect = higher value, binding induced by LDV ligand.
Experiment [8] is described as follows: superoxide lowering in aged yeast cells, pilot screen, validation compound set (AID 2706;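 active means superoxide response below 65% of plate, a cut near 3 SD across the whole screen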;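 further: yeast exposed to compound for one week at 30 degrees C before staining; 100% = mean of all compound wells on the same plate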). As to conditions: S. cerevisiae aging, superoxide DHE fluorescence; at 10 µM; stronger effect = lower value.
The target in experiment [9] is Beta-adrenergic receptor kinase 1 (Homo sapiens) (UniProt P25098). Put plainly: GRK2 binders displacing RNA aptamer, biochemical, validation, human GRK2, bead flow cytometry (AID 488806;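 active means aptamer binding inhibition above 30%, about 3 SD of noise from non-fluorescent compounds; inactive means inhibition at or below 30%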). The note with it: bead-bound GRK2, FAM-aptamer displacement, at 10 µM, stronger effect = higher value.
The target of experiment [10] is Beta-2 adrenergic receptor (Homo sapiens) (UniProt P07550). Put plainly: beta2AR agonists driving receptor internalization, pilot screen, cell-based, FAP fluorogen, flow cytometry, validation set (AID 504459;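 active means percent response above 42, roughly 3 SD of non-fluorescent test compounds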;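 further: agonist-driven loss of surface beta2AR via internalization measured by FAP dye flow cytometry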). The note with it: Am2.2-beta2AR cells, FAP surface receptor flow cytometry; at 10 µM; stronger effect = higher value.
In experiment [11] the target is AP-2 complex subunit beta (Homo sapiens) (UniProt P63010). Kind of experiment: inhibitors of arrestin peptide binding to AP2, pilot screen, biochemical, validation set, GST-AP2 beads, flow cytometry (AID 504541;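 active means inhibition above 54%, about 3 SD of non-fluorescent compounds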;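 further: AP2 carries R879A mutation and is captured from E. coli lysate; bead-bound FITC arrestin peptide fluorescence measuring arrestin peptide binding to AP2; 0% = DMSO wells and 100% = excess unlabeled arrestin peptide control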). The note with it: FITC arrestin peptide, at 10 µM, stronger effect = higher value, AP2 beta2 appendage fragment, R879A mutant.
Experiment [12] in a line: yeast V-ATPase proton transport modulators, S. cerevisiae, pHLuorin, HTS validation (AID 504600; in the data active means response above about 15%;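 further: plate controls were DMSO for no effect and reference compound for full effect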). The note with it: S. cerevisiae pHLuorin cytosolic pH, at 10 µM, stronger effect = higher value.
In experiment [13] the test system is anti-desmoglein-3 scFv antibody binding to human DSG3. Kind of experiment: inhibitors of anti-DSG3 scFv binding to DSG3, pilot screen, biochemical, validation compound set, bead-based, flow cytometry (AID 588368;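 active means binding below the plate cutoff, the plate median minus 3 SD, with a reading above zero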;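 further: signal is the median channel fluorescence of bead-bound GFP antibody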). As to conditions: Protein G beads, DSG3-Fc, scFv-GFP binding, at 10 µM, stronger effect = lower value.
Experiment [14] can be described thus: inhibitors of fungal efflux pumps CDR1, CDR2, MDR1, pilot screen, validation compound set, multiplex, phenotypic (AID 588506).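 Further: Nile Red retained in cells so higher fluorescence means more efflux inhibition; 0 = negative control wells and 1 = enniatin B 25 µM full block.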 As to conditions: S. cerevisiae pump-expressing triplex, Nile Red efflux flow cytometry; at 10 µM; stronger effect = higher value; the pumps come from Candida albicans.
The target of experiment [15] is ATP-binding cassette sub-family B member 6 (Homo sapiens) (UniProt Q9NP58). Put plainly: ABCB6 transporter inhibitors, pilot screen, K562-ABCB6 cells, flow cytometry, validation set (AID 588550;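 active means inhibition above the screen-wide mean plus 3 SD, about 51%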;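 further: 0% = DMSO wells and 100% = benzethonium chloride 70 µM positive control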). As to conditions: K562-ABCB6 porphyrin accumulation, 1 h, at 10 µM, stronger effect = higher value.
Experiment [16] in a line: promoters of myeloid differentiation in arrested cells, primary screen, cell-based, GFP/MAC1 double positive, flow cytometry, validation set (AID 588685;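 active means differentiation response of at least 50%, scaled between solvent and reference control, from cells with both markers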;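 further: compound exposure lasts four days before antibody staining and flow analysis; 0% = DMSO wells and 100% = 5 µM fulvestrant positive control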). As to conditions: ER-HoxA9 marrow cells, stronger effect = higher value, normalized: vehicle 0, fulvestrant 100.

Records with an inconclusive call do not appear. Calls of active or inactive are those of the source.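 How the source made its calls, unless noted: active means efflux inhibition above 0.42, the validation set average plus 4 SD; inconclusive means no clear call, values can overlap the other calls; inactive means the rest.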

Usually inhibition stands for the change of the read-out against control, counted positive when it falls.

AP-2 complex subunit beta (Homo sapiens), sequence (P63010 whole entry, looked up, the tested form may be a part, one chain of several): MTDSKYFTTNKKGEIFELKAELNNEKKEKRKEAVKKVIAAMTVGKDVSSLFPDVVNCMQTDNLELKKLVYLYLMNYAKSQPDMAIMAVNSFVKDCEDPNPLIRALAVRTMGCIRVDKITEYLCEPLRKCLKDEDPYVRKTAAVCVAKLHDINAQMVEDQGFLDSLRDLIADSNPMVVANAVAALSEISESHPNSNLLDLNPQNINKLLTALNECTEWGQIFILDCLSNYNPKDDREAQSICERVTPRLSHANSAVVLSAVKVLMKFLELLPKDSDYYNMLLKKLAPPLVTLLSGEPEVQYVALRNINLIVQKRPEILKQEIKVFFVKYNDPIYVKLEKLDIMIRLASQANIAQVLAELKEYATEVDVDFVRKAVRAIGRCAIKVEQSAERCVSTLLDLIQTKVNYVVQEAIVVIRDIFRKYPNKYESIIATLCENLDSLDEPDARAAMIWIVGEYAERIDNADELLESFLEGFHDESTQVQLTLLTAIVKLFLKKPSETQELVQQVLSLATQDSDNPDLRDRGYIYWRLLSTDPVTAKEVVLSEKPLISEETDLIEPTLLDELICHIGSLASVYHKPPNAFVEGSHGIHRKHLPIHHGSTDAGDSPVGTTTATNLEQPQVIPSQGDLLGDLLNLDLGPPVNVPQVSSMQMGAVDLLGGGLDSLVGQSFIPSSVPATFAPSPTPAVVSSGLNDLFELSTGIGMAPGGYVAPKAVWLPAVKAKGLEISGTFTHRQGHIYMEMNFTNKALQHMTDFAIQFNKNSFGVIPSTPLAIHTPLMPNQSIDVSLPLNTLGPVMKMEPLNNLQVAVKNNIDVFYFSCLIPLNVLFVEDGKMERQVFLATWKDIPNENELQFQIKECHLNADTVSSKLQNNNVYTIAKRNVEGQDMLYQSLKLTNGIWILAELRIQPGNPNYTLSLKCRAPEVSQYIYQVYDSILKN
Beta-2 adrenergic receptor (Homo sapiens), sequence (P07550 whole entry, looked up): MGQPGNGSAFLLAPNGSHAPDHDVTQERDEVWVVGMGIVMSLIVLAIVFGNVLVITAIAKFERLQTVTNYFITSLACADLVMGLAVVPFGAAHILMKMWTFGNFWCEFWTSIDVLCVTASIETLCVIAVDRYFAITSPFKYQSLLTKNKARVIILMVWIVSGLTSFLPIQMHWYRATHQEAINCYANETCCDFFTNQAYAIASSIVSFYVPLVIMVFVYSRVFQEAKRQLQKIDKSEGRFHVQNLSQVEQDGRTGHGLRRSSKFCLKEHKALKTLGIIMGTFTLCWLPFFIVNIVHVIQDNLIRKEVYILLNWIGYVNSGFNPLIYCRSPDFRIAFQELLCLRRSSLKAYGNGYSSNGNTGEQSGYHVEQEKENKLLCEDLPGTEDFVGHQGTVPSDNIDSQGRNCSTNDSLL
Beta-adrenergic receptor kinase 1 (Homo sapiens), sequence (P25098 whole entry, looked up): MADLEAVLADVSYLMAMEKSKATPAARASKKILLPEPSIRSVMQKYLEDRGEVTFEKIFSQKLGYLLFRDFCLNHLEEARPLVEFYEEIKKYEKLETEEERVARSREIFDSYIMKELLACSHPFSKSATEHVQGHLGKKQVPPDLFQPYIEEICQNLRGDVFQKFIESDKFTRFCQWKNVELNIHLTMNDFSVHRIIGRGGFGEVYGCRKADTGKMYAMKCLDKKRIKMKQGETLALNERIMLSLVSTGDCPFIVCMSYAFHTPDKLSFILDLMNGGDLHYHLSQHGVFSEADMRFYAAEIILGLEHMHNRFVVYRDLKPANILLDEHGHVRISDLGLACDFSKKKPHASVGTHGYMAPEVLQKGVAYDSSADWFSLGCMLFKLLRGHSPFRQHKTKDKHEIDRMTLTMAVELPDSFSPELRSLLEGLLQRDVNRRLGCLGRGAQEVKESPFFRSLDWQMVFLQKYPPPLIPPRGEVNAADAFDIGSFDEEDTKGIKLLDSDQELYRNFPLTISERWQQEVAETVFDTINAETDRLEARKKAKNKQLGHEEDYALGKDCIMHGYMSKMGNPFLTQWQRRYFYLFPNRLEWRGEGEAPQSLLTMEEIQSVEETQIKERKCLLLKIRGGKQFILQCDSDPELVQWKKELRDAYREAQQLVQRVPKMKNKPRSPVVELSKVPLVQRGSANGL
Integrin beta-1 (Homo sapiens) + Integrin alpha-4 (Homo sapiens), sequence (P05556 whole entry, looked up): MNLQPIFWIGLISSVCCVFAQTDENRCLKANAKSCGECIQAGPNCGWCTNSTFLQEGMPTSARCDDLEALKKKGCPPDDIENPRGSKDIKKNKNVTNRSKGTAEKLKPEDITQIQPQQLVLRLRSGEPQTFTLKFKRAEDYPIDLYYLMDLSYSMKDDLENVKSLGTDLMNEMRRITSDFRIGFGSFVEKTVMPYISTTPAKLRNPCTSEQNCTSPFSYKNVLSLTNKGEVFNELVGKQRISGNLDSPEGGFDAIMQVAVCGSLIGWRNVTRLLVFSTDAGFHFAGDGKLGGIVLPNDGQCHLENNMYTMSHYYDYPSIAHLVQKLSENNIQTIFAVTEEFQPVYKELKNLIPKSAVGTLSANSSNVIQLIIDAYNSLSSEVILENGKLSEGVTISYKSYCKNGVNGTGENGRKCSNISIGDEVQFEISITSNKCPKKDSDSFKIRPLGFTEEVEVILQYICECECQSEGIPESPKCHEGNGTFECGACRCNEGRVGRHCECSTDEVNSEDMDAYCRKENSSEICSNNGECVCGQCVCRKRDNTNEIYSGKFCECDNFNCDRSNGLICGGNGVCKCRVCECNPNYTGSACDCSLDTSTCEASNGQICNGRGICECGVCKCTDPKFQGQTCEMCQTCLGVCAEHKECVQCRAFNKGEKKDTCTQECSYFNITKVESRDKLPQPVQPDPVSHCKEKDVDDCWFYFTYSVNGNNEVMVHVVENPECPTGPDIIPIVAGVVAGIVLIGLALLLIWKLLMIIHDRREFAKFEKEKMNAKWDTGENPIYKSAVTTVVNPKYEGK
Integrin beta-1 (Homo sapiens) + Integrin alpha-4 (Homo sapiens), sequence (P13612 whole entry, looked up): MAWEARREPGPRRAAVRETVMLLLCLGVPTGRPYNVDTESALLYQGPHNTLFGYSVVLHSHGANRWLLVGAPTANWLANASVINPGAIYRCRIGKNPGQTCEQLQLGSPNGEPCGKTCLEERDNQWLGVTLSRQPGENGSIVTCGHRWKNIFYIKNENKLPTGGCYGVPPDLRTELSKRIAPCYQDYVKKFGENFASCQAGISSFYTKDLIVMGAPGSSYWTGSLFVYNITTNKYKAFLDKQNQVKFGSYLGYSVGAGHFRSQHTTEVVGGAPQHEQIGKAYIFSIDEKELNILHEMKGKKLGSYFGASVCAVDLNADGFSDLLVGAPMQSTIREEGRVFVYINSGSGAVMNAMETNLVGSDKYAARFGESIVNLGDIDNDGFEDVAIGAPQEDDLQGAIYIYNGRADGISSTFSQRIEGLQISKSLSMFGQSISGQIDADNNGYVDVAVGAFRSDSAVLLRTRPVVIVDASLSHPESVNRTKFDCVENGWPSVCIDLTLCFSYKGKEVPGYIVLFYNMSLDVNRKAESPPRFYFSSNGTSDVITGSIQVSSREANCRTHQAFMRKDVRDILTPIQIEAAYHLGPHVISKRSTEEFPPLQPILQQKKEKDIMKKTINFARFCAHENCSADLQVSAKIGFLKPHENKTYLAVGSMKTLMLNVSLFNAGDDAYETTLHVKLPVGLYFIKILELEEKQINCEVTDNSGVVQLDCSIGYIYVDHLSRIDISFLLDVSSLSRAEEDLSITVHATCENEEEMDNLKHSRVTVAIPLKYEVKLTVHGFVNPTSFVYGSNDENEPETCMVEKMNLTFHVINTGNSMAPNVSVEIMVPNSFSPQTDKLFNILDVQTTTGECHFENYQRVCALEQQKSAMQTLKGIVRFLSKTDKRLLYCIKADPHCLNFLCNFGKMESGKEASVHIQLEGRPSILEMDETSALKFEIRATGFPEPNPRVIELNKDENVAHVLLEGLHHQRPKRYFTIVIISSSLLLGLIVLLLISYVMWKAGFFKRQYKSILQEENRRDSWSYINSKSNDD
ATP-binding cassette sub-family B member 6 (Homo sapiens), sequence (Q9NP58 whole entry, looked up): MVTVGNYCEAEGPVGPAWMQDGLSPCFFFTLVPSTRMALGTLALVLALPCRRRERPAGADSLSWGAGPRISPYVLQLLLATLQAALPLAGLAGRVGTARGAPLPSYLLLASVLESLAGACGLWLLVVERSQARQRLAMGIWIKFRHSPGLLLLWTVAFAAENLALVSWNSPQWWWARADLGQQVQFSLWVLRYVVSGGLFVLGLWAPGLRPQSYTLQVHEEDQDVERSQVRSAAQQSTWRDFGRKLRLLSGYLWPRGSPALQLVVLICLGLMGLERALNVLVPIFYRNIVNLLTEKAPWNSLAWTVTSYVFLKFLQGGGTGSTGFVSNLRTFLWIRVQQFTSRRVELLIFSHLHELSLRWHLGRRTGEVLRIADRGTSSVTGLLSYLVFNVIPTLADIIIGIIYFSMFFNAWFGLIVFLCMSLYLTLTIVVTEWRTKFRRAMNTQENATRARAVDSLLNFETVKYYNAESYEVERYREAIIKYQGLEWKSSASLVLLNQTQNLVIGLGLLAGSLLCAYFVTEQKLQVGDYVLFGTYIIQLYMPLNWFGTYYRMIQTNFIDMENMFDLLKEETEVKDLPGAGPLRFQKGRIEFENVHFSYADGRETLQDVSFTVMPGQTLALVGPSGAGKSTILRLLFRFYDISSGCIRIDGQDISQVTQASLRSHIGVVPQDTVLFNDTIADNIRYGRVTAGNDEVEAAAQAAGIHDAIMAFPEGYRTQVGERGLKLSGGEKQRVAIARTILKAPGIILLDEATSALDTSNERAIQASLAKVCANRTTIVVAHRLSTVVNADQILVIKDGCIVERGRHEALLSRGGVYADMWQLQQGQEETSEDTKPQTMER

`O=C(OCCNC(=O)c1ccc2ccccc2n1)c1ccc(F)cc1`: the percent of DMSO control GFP in experiment [1] was 103% (inactive). For the same compound, the GFP response vs DMSO is 110% (inactive) in experiment [2] and 87.4% (inactive) in [4]. Also, the percent response of DMSO control in experiment [3] was 97.8% (inactive). Further, the GFP response, % of DMSO in [5] was 88.9% (inactive). In [6], this compound came in with a double positive events of 58.4%. Also, in [6], the vesicle binding response was 241% (inactive). Besides, the figures for the inhibition in experiment [7], in experiment [11] and in [15] were 2.66% (inactive), 2.3% (inactive) and 0% (inactive), respectively. Further, the superoxide response (% of plate) in experiment [8] was 114% (inactive). Besides, the aptamer binding inhibition in experiment [9] was 0% (inactive). Further, the response in experiment [10] is 4.51% (inactive); in experiment [12], 1.13% (inactive). Besides, in [13], the binding (% of control) was 99.2% (inactive). Further, the efflux inhibition (fraction of control) in experiment [14] is -0.04 (inactive). Moreover, the differentiation response in [16] was 8.06% (inactive).
For the compound `Cc1cccc(C)c1NC(=O)C1CCCCN1C` (stereo not given), the percent of DMSO control GFP in experiment [1] was 102% (inactive). The GFP response vs DMSO in experiment [2] was 104% (inactive); in experiment [4] it was 90.1% (inactive). For the same compound, the percent response of DMSO control in [3] is 97.8% (inactive). Besides, the GFP response, % of DMSO in experiment [5] was 97% (inactive). This compound came in with a double positive events in experiment [6] of 62.6%. In experiment [6], the vesicle binding response is 92.5% (inactive). Moreover, the inhibition was -4.6% (inactive) in [7], 15.4% (inactive) in [11] and 1% (inactive) in experiment [15]. In experiment [8], the superoxide response (% of plate) was 104% (inactive). Also, the aptamer binding inhibition in [9] is 5% (inactive). Also, the figures for the response in experiment [10] and in [12] were 10.4% (inactive) and 0.17% (inactive), respectively. Moreover, the binding (% of control) in experiment [13] was 98.2% (inactive). The efflux inhibition (fraction of control) in [14] was -0.01 (inactive). Moreover, the differentiation response in experiment [16] was -1.71% (inactive).
Consider `COc1ccc(O)c(C(=O)/C=C/c2cc3ccccc3o2)c1`, for which, in [1], the percent of DMSO control GFP was 95.9% (inactive). Also, the figures for the GFP response vs DMSO in experiment [2] and in [4] were 112% (inactive) and 109% (inactive), respectively. Besides, the percent response of DMSO control in experiment [3] is 96.7% (inactive). Also, the GFP response, % of DMSO in experiment [5] was 95.2% (inactive). The same compound showed a double positive events in experiment [6] of 59.6%. Besides, in [6], the vesicle binding response is 117% (inactive). Moreover, the inhibition was -0.43% (inactive) in experiment [7], 1.27% (inactive) in experiment [11] and 1% (inactive) in experiment [15]. In addition, the superoxide response (% of plate) in experiment [8] was 106% (inactive). The aptamer binding inhibition in [9] was 3% (inactive). The values for the response in experiment [10] and in experiment [12] were 23% (inactive) and 0.06% (inactive), respectively. Further, in experiment [13], the binding (% of control) is 102% (inactive). In [14], the efflux inhibition (fraction of control) is -0.17 (inactive). In addition, the differentiation response in experiment [16] is -2.4% (inactive).
As for `COc1ccc2c(c1)c(=O)oc1cc3occ(C(C)(C)C)c3cc12`, in experiment [1], the percent of DMSO control GFP was 103% (inactive). Moreover, the results for the GFP response vs DMSO in [2] and in experiment [4] were 105% (inactive) and 109% (inactive), respectively. The percent response of DMSO control in experiment [3] is 103% (inactive). Moreover, the GFP response, % of DMSO in [5] is 108% (inactive). Besides, the double positive events in [6] was 60%. Moreover, the vesicle binding response in experiment [6] was 138% (inactive). For the same compound, the values for the inhibition in experiment [7], in experiment [11] and in [15] were 9.95% (inactive), 42.4% (inactive) and 0% (inactive), respectively. Further, the superoxide response (% of plate) in [8] is 92.5% (inactive). Further, the aptamer binding inhibition in experiment [9] was 0% (inactive). Also, the response in experiment [10] is -15.7% (inactive); in experiment [12], 29.4% (active). Further, the binding (% of control) in [13] was 93.8% (inactive). For the same compound, in [14], the efflux inhibition (fraction of control) was 0.21 (inactive). In experiment [16], the differentiation response was -14.8% (inactive).
With `COc1ccc(NC(=O)N2CCCCC2c2cccnc2)cc1` (stereo not given), the percent of DMSO control GFP in [1] is 98.9% (inactive). Besides, the results for the GFP response vs DMSO in experiment [2] and in [4] were 105% (inactive) and 109% (inactive), respectively. Also, the percent response of DMSO control in experiment [3] is 99% (inactive). Besides, in experiment [5], the GFP response, % of DMSO was 105% (inactive). Besides, the double positive events in experiment [6] turned out to be 59.7%. In addition, the vesicle binding response in [6] was 454% (inactive). Further, the inhibition is 7.4% (inactive) in experiment [7], 0.21% (inactive) in [11] and -2% (inactive) in [15]. Also, in [8], the superoxide response (% of plate) was 116% (inactive). Moreover, in [9], the aptamer binding inhibition was 7% (inactive). Moreover, the response in experiment [10] is -25.6% (inactive); in [12], 3.03% (inactive). In addition, the binding (% of control) in experiment [13] was 103% (inactive). The efflux inhibition (fraction of control) in experiment [14] is 0 (inactive). Also, the differentiation response in experiment [16] is -18.8% (inactive).

(Values after PubChem BioAssay.)
